In PubChem BioAssay (Tox21):
“And” between values parts separate entries of the source, which are not always exact repeats. Equal values may be shown once. A number with no mark means an inactive call. Records with an inconclusive call do not appear. Entries that show only a call come without a potency. The source made the active and inactive calls. Unless noted, calls follow the shape of the dose curve; as a rule, active = well fitted curve in the direction sought with a large enough effect in the repeat runs; inconclusive = weak or mixed curves; inactive = no such curve, though single readings can be large; an effect the other way counts as inactive or inconclusive.

Columns and labels:
[1] = qHTS assay for small molecules that induce genotoxicity in human embryonic kidney cells expressing luciferase-tagged ATAD5 (AID 651632); also: nearly all actives have a fitted effect of over 15% in size
Procedure, shortened: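 Reporter cells (HEK293T) express luciferase-tagged ATAD5, a protein that accumulates after DNA damage. Treat 16 hr at 37C/5% CO2, add Amplite, wait 30 min at RT, and read luminescence.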

[2] = qHTS assay for small molecule agonists of the p53 signaling pathway - cell viability (AID 651633; calls by dose curve; also: nearly all actives have a fitted effect of over 30% in size; also: potency is read from the fitted curve at half-maximal effect)
Procedure, shortened: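 Viability counter-read: CellTiter-Glo luminescence (30 min, room temperature) in the same p53RE-bla plates. These plates had been exposed to compounds for 16 h at 37 C.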

[3] = qHTS assay for small molecule disruptors of the mitochondrial membrane potential - cell viability (AID 720634; calls by dose curve; also: nearly all actives have a fitted effect of over 20% in size; also: potency is read from the fitted curve at half-maximal effect)
Procedure, shortened: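 Measuring cytotoxicity alongside mitochondrial potential, the screen quantified ATP by luminescence in HepG2 cells after 1 hr compound incubation and a 30 min room-temperature CellTiter-Glo step.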

[4] = qHTS assay for small molecule disruptors of the mitochondrial membrane potential (AID 720635); also: potency is read from the fitted curve at half-maximal effect
Procedure, shortened: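 Mitochondrial membrane potential tracked with Mito-MPS dye, red aggregates (ex 540/em 590 nm) against green monomers (ex 490/em 535 nm). Compound treatment 1 hr at 37C, dye 30 min in HepG2.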

[5] = qHTS assay to test for compound auto fluorescence at 590 nm (red) in HepG2 cells (AID 720674)
Procedure, shortened: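 Red autofluorescence (Ex/Em 540/590 nm, Rose Bengal sodium equivalents) was measured in HepG2 cells, 2,000 per well in MEM plus 10% FBS, plated overnight at 37 C. Readings were taken 1 hr after adding 23 nL compound or DMSO, at 37 C and 5% CO2.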

[6] = qHTS assay to test for compound auto fluorescence at 535 nm (green) in HepG2 cells (AID 720675)
[7] = qHTS assay to test for compound auto fluorescence at 590 nm (red) in HEK293 cells (AID 720679)
Procedure, shortened: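 Plates of HEK293 cells (10% dialyzed FBS) are treated with 23 nL compound or DMSO vehicle after a 4-5 hr attachment period, incubated overnight at 37C, and read for red fluorescence at 540/590nm.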

[8] = qHTS assay for small molecules that induce genotoxicity in human embryonic kidney cells expressing luciferase-tagged ATAD5 - cell viability (AID 651634; calls by dose curve; also: nearly all actives have a fitted effect of over 25% in size; also: potency is read from the fitted curve at half-maximal effect)
Procedure, shortened: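 Seeding of 2,000 HEK293T ATAD5-luciferase cells per well preceded pin-tool compound transfer. Plates sat 15.5 hr at 37C under 5% CO2, then fluorescence was read after 30 min with CellTiter-Fluor.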

[9] = qHTS assay to test for compound auto fluorescence at 460 nm (blue) in HEK293 cells (AID 720678)
Procedure, shortened: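 After cell attachment (4-5 hr, 37C), compounds were pinned onto HEK293 monolayers in 10% dialyzed FBS medium. The blue channel (405/460 nm) was read following overnight culture. Equivalency was calculated against triamterene.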

| SMILES | Potency [1] | Potency [2] | Potency [3] | Potency [4] | outcome [5] | Potency [6] | outcome [7] | Potency [8] | Potency [9] | fluorescence, % of fluorescein control [6] | fluorescence, % of triamterene [9] | fluorescence, % of fluorescent control [7] |
| --- | --- | --- | --- | --- | --- | --- | --- | --- | --- | --- | --- | --- |
| NC1CCC(CC2CCC(N)CC2)CC1 (stereo unspecified) | inactive | inactive | inactive | inactive | inactive | inactive | inactive |  |  |  |  |  |
| CCC(C)Nc1c([N+](=O)[O-])cc(C(C)(C)C)cc1[N+](=O)[O-] (stereo unspecified) | inactive | inactive |  |  | inactive | inactive | inactive | inactive |  |  |  |  |
| COP(=S)(OC)Oc1ccc([N+](=O)[O-])c(C)c1 | inactive | inactive |  | 68.6 µM (active) | inactive | inactive | inactive | inactive | inactive |  |  |  |
| CCC[CH2][Sn]([CH2]CCC)([CH2]CCC)[CH2]CCC | inactive | 43.3 µM (active) |  | 4.86 µM (active) | inactive | inactive | inactive | 19.3 µM (active) |  |  |  |  |
| CNC(=O)O/N=C(\C)C(C)S(C)(=O)=O (stereo unspecified) | inactive | inactive | inactive |  | inactive | inactive | inactive | inactive |  |  |  |  |
| COc1ccc(Cc2nccc3cc(OC)c(OC)cc23)cc1OC | inactive | inactive | inactive |  |  |  |  |  |  | 0.0156% [at 18.6 µM] | -0.311% [at 18.6 µM] | -0.0717% [at 18.6 µM] |
| CCOP(=O)(Sc1ccccc1)Sc1ccccc1 | inactive |  | inactive |  | inactive | inactive | inactive | inactive | inactive |  |  |  |
| CCCCC(CC)COC(=O)c1ccccc1C(=O)OCC(CC)CCCC (stereo unspecified) | inactive |  | inactive |  | inactive | inactive | inactive | inactive | inactive |  |  |  |
| ClC(Cl)C(Cl)(Cl)Cl |  | inactive | inactive | inactive | inactive | inactive | inactive | inactive | inactive |  |  |  |
| CCC[CH2][Sn]([CH2]CCC)([CH2]CCC)[O][Sn]([CH2]CCC)([CH2]CCC)[CH2]CCC |  | 0.533 µM (active) | 1.68 µM (active) | 0.0752 µM (active) |  |  |  | 0.377 µM (active) |  | -0.0029% [at 3.72 µM] | -0.1% [at 3.72 µM] | -0.182% [at 3.72 µM] |
| O=C(O)[C@H](O)[C@@H](O)C(=O)O | inactive |  | inactive |  | inactive | inactive | inactive | inactive | inactive |  |  |  |
| O=c1c2ccccc2c(=O)c2c1cc(Cl)c1[nH]c3c([nH]c12)c(Cl)cc1c(=O)c2ccccc2c(=O)c13 | inactive |  | inactive |  | inactive | inactive | inactive | inactive | inactive |  |  |  |
| Cc1c([N+](=O)[O-])c(C)c([N+](=O)[O-])c(C(C)(C)C)c1[N+](=O)[O-] |  | inactive | inactive | 15.4 µM (active) | inactive | inactive | inactive | inactive |  |  |  |  |
| CCOC(=O)Cc1ccccc1 |  | inactive | inactive |  | inactive | inactive | inactive | inactive | inactive |  |  |  |
| O=[N+]([O-])c1ccc(CCl)cc1 |  | inactive | inactive | inactive | inactive | inactive | inactive | inactive | inactive |  |  |  |
| [F][Sn]([c]1ccccc1)([c]1ccccc1)[c]1ccccc1 |  | 3.06 µM (active) | 19.3 µM (active) | 0.273 µM (active) | inactive | inactive | inactive | 0.486 µM (active) | inactive |  |  |  |
| CN1CCc2cc(Cl)c(O)cc2[C@H]2c3ccccc3CC[C@@H]21 |  | inactive | inactive |  | inactive | inactive | inactive | inactive | inactive |  |  |  |
| C#CCC1=C(C)C(OC(=O)C2C(C=C(C)C)C2(C)C)CC1=O (stereo unspecified) | inactive |  |  | 60.7 µM (active) | inactive | inactive | inactive | inactive |  |  |  |  |
| C1=CCC=C1 |  | inactive | inactive |  |  | inactive | inactive | inactive |  |  |  |  |
| CSC(C)(C)/C=N/O | inactive |  | inactive | inactive |  | inactive | inactive | inactive |  |  |  |  |
| [O-][Cl+3]([O-])([O-])O | inactive |  | inactive |  | inactive | inactive | inactive | inactive | inactive |  |  |  |
| Clc1ccc(C(c2ccc(Cl)cc2)C(Cl)Cl)cc1 | inactive |  | inactive | 9.85 µM (active) and 9.69 µM (active) |  | inactive | inactive | inactive | inactive |  |  |  |
| BrCCCBr |  | inactive | inactive | inactive | inactive | inactive | inactive | inactive | inactive |  |  |  |
| CNN |  | inactive | inactive | inactive | inactive | inactive | inactive | inactive | inactive |  |  |  |
| O=C(Nc1ccc(F)cc1F)c1cccnc1Oc1cccc(C(F)(F)F)c1 | inactive |  | inactive | 23.8 µM (active) | inactive | inactive | inactive | inactive | inactive |  |  |  |
